# Screens: PubChem BioAssay, National Center for Advancing Translational Sciences (NCATS)
# Hits are enriched below; roughly 21% of the tested compounds scored in any of these assays.
# TDP1 cell noCPT – qHTS for Inhibitors of human tyrosyl-DNA phosphodiesterase 1 (TDP1): qHTS in cells in absence of CPT; hit rate 15% among 420,000; Potency, µM (doses to about 46.2 µM), inactives show at the top dose activity change, negative = growth inhibition, hits mostly inhibitors; DT40 Tdp1-/- hTDP1 cells, no CPT, ATP luminescence, 48 h; AID 686978, 2013; also: potency is read from the fitted curve at half-maximal effect; % is scaled to controls: 0 for no effect and ±100 for the full control effect; nearly all actives have a fitted effect of over 55% in size
#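 Chicken DT40 Tdp1-/- cells stably complemented with human TDP1 were seeded at 400 cells/well with DMSO in place of 20 nM camptothecin. After compound pinning, cells grew at least 48 hr at 37 °C; viability read by CellTiter-Glo luminescence.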
# DRD3 agonist – qHTS of D3 Dopamine Receptor Agonist: qHTS. max activation, %. D(3) dopamine receptor (Homo sapiens), P35462. D3R DiscoveRx beta-arrestin cells, luminescence, 90 min. hit rate 0.58% among 410,000; in the data active = max activation above about 30%; also: 0% is about no effect
# Target sequence (P35462 whole entry, looked up): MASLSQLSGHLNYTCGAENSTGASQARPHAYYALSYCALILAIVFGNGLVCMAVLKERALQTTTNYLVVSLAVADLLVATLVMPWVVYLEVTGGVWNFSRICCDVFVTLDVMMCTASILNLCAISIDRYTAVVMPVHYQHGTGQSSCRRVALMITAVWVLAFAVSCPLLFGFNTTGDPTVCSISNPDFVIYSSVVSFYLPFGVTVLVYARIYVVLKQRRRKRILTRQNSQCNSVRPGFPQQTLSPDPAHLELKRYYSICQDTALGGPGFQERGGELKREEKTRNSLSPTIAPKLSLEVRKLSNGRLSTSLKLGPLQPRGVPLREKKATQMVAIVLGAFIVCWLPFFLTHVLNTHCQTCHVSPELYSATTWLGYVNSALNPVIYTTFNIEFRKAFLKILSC
#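 Agonist mode: compounds and dopamine controls were applied to plated cells for 90 min at 37 degrees C after an overnight attachment at 1500 cells/well. Luminescent read-out followed 30 - 60 minutes at room temperature with DiscoveRx detection reagent.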
# IL1B secr inh – qHTS for Inhibitors of Inflammasome Signaling: IL-1-beta AlphaLISA Primary Screen. hit rate 4.7% among 360,000. THP-1 LPS/ATP IL-1B secretion, AlphaLISA, 16 h; stronger effect = lower value. activity change, % at 57.5 µM; in the data active = activity change below about -50%; inconclusive = mostly about -30% to -49%; also: % is scaled to controls: 0 for no effect and ±100 for the full control effect
#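 Secreted IL-1B measured by AlphaLISA bead assay after 16 h compound exposure of THP-1 cells; compounds (final up to 57.5 uM) added 1 h before LPS (250 ng/mL) and ATP (1.25 mM) stimulation; lower signal means less secretion.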
# ClpP mod – qHTS Assay for Activators of ClpP; Potency, µM (highest dose often 57.5 µM), without a hit: at the highest dose activity change, negative = active; purified B. subtilis ClpP, FRET peptide cleavage, 20 min; ATP-dependent Clp protease proteolytic subunit (Bacillus subtilis (strain 168)), P80244; hit rate 1.9% among 340,000; AID 651965, 2013; active = well fitted falling curve with a large enough effect; inconclusive = small, poorly fitted or top-dose-only effect; inactive = no such curve, though single readings can be large or run the other way; also: potency is read from the fitted curve at half-maximal effect; the source files actives as falling curves though it sought activators and does not explain the sign; nearly all actives have a fitted effect of over 65% in size
#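 Buffer: 100 mM Tris/HCl pH8, 100 mM KCl, 0.05% low protease BSA, 2.5% glycerol, 0.01% Tween-20. ClpP 10 microg/mL final; 20 min RT; delta FRET normalized to ADEP and DMSO controls.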
# DRD3 antagonist – qHTS of D3 Dopamine Receptor Antagonist: qHTS | max response, negative = inhibition, % | D(3) dopamine receptor (Homo sapiens), P35462 | hit rate 2.5% among 360,000 | D3R cells, DiscoveRx beta-arrestin luminescence, antagonist mode; stronger effect = lower value; in the data active = max response below about -50%; inconclusive = no clear call, values can overlap the other calls; also: % is scaled to controls: 0 for no effect and ±100 for the full control effect
#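 Cells expressing the human receptor were seeded at 1500 cells/well, incubated overnight at 37 degrees C in 5% CO2, then exposed to library compounds with dopamine controls for 90 minutes at 37 degrees C before luminescent detection.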
# DT40 TDP1 CPT – qHTS for Inhibitors of human tyrosyl-DNA phosphodiesterase 1 (TDP1): qHTS in cells in presence of CPT. chicken DT40 Tdp1-/-;hTDP1 cells + 20 nM CPT, ATP luminescence, 48 h. Potency, µM (series often up to 46.2 µM), for inactives: at the highest dose activity change, negative = growth inhibition, hits mostly inhibitors. hit rate 12% among 420,000; also: potency is read from the fitted curve at half-maximal effect; % is scaled to controls: 0 for no effect and ±100 for the full control effect; nearly all actives have a fitted effect of over 55% in size
#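 Cell growth measured by CellTiter-Glo luminescence after a minimum 48 h, 37 C compound exposure with 20 nM CPT in Tdp1-knockout DT40 cells stably expressing hTDP1, seeded 400/well; qHTS titration format.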
# Starred values were filed as active, the others as inactive; ? = inconclusive; · = not tested or not shown. Unless noted, calls follow the shape of the dose curve; as a rule, active = well fitted inhibition curve with a large enough effect; inconclusive = small, poorly fitted or top-dose-only effect; inactive = flat fitted curve, though single readings scatter.
SMILES,TDP1 cell noCPT,DRD3 agonist,IL1B secr inh,ClpP mod,DRD3 antagonist,DT40 TDP1 CPT
Fc1ccc(CN2CCN3CCCC3C2C2CCCCC2)cc1F (stereo not drawn),18.4µM*,-13.0,-28.6,-3.0%,-78.4*,23.1µM*
Cc1ccc(S(=O)(=O)NC(C)C(=O)OCC(=O)Nc2sccc2C(N)=O)cc1 (stereo not drawn),-2.8%,1.1,2.5,0.8%,17.8,-9.2%
COc1cc2c(cc1OC)-c1cc(NC3CCCC3)nc(=O)n1CC2,?,-2.2,1.0,31.6µM*,8.6,-28.0%
C=C(C)C(=O)OC1(C(F)(F)F)Oc2cc(C)ccc2NC1=O (stereo not drawn),16.4µM*,-2.0,-72.9*,-1.2%,1.1,16.4µM*
CC1CN=C(N(C(=S)Nc2ccccc2)c2cccc(C(F)(F)F)c2)S1 (stereo not drawn),?,-7.0,·,·,-8.0,0.6%
Cn1cc(/C=N/NC(=O)c2ccccc2O)c2ccccc21,?,-13.5,-11.7,-12.9%,-3.1,?
CC(SC(=S)N1CCOCC1)C(=O)O (stereo not drawn),-1.2%,0.3,86.8,-2.6%,-27.6,6.0%
Cc1ccc(C(=O)Nc2ccncc2)c(C)c1,?,9.7,-20.9,-1.1%,14.4,?
COCCNC(=O)CCn1c(=O)c2cc(OC)c(OC)cc2n(CC(=O)Nc2ccc(F)c(Cl)c2)c1=O,-5.8%,-3.2,·,4.0%,·,-2.6%
Cc1cccc(C(=O)N2CCN(c3ccc(C(F)(F)F)cn3)CC2)c1C,20.6µM*,3.0,-26.1,?,3.2,13µM*
COc1ccc(O)c(/C=N/NC(=O)CSc2nnc(C)n2-c2ccccc2)c1,18.4µM*,13.7,64.0,-1.0%,67.2,16.4µM*
Cc1ccc2nc(N(Cc3cccnc3)C(=O)CCOc3ccccc3)sc2c1,?,-0.7,·,3.0%,·,?
Cn1c(CN2CCN(S(C)(=O)=O)CC2)nc2cc([N+](=O)[O-])ccc21,-24.3%,-21.1,-15.6,·,?,-23.7%
CCCCN(CCCC)S(=O)(=O)c1ccc(NC(=O)c2c(-c3ccccc3)noc2C)cc1,29.1µM*,-17.4,·,-6.7%,·,20.6µM*
Cc1oc2c(cc(NS(=O)(=O)c3ccc(Br)cc3)c3ccccc32)c1C(=O)OCc1ccccc1,?,3.3,·,-4.4%,·,?
O=C(C1CCC(CNS(=O)(=O)c2ccccc2)CC1)N1CCOCC1 (stereo not drawn),-12.1%,1.6,-18.6,0.8%,2.0,1.1%
CCCCCC1CCC(C(=O)NNC(=S)NCC)CC1 (stereo not drawn),?,2.0,-20.5,4.0%,-1.6,23.1µM*
Cc1ccc(CNC(=O)Cc2c(C(=O)O)c(C)cn2C)cc1,-2.1%,7.9,·,-2.9%,·,1.5%
